Hits are enriched below; roughly 2.7% of the tested compounds scored in any of these assays.
KDM5B inhibitor: blocks human KDM5B histone demethylase activity; Q9UGL1; KDM5B demethylase, FDH-coupled NADH fluorescence (FDH is formaldehyde dehydrogenase); Potency, µM (highest dose often 57.7 µM), actives largely listed as inhibitors; 220,000 compounds, 2.6% hits; AID 1347165; active means well fitted inhibition curve with a large enough effect; inconclusive means small, poorly fitted or top-dose-only effect; inactive means no such curve, though single readings can be large or run the other way; further: potency means the concentration at half of the fitted maximal effect; 0% is about no effect; nearly all actives have a fitted effect of over 70% in size
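Compound dilutions met 200 nM (final) KDM5BΔAP for 10 min at room temperature before substrate addition. The substrate mix held 12.5 µM H3K4me3 with cofactors 25 µM α-ketoglutarate and 50 µM Fe²⁺. NADH signal gain over 30 min defined activity.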
IP6K1 inhibitor: blocks human inositol hexakisphosphate kinase 1; IP6K1 kinase, ADP-Glo luminescence, 2 h; active compounds read low; activity change, % (series mostly up to about 58 µM); 140,000 compounds, 0.81% hits; AID 1645851; in the data active means activity change below about -25%; further: on the % scale 0 is the no-effect control and ±100 the full control effect
Target sequence (Q92551 whole entry, looked up): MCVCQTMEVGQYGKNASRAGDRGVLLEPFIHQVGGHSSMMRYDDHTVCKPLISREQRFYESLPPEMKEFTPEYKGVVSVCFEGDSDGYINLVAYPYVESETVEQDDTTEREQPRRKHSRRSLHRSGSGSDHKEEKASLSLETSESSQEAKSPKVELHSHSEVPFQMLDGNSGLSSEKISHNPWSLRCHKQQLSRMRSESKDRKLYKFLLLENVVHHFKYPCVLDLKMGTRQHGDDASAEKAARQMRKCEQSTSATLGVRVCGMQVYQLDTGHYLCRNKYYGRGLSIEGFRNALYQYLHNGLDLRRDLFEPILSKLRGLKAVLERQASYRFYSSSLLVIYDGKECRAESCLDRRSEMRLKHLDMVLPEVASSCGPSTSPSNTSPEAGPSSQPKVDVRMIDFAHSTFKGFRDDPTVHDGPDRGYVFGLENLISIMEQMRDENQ
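ADP-Glo luminescence measures ADP made by human IP6K1 during a 2 h RT reaction with ATP/IP6 (mix at 1.3 mM/130 uM); top library doses 57.5 and 19.1 uM final.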
* = called active by the depositor; i = inactive; ? = inconclusive; nt = no result given.

SMILES	KDM5B inhibitor	IP6K1 inhibitor
O=C(OCCOCCO)c1ccccc1Nc1cccc(C(F)(F)F)c1	nt	-12
CN(C)c1ccc(-c2noc([C@@H]3CCCN3CC3CCCCC3)n2)cn1	40µM*	19
COC1CCN(C(=O)C2(C)CN(Cc3ccccc3)Cc3ccc(Nc4ccccc4)nc32)CC1 (configuration not stated)	32µM*	7
O=C(NC1CCc2nn(CC3CC3)c(=O)n2CC1)c1ccc[nH]c1=O (configuration not stated)	28µM*	-15
CN(C)CCNC(=O)CN1CCN(C(C(=O)O)c2c[nH]c3cc(Br)ccc23)CC1 (configuration not stated)	i	nt
COc1ccc(-c2ccc(C(=O)NCc3ccccc3)cc2)nn1	nt	6
CCCCn1c(=O)[nH]c(=O)c2c1nc(CCC(=O)NCCCO)n2CC(C)C	i	nt
Cc1ccc(SCCNC(=S)Nc2ccc(Nc3ccccc3)cc2)cc1	i	nt
COCc1c(C(=O)N[C@@H]2CN(Cc3cccnc3)C[C@H]2CN(C)C)noc1C	i	2
CCN(Cc1ccccc1)C(=O)c1cc(-c2ccncc2)cn1Cc1ccc(C)cc1	?	-17
OCC1CN(c2ncccn2)CC12CCN(Cc1ccc3[nH]ccc3c1)CC2 (configuration not stated)	22µM*	16
O=C1c2cc(N3CCOCC3)nc(-c3cccc(CO)c3)c2CN1c1ccccc1	35µM*	12
O=C(c1ccc2c(c1)OCO2)N1CCC2(CC(c3cccc(C(F)(F)F)c3)=NO2)C1 (configuration not stated)	?	8
Cc1ccc(-c2noc(CNC(=O)c3ccc(C(C)(C)C)cc3)n2)cc1	i	-19
COc1cccc(CNC(=O)CN2C(=O)NC(c3ccc(Cl)cc3)C3=C2COC3=O)c1OC (configuration not stated)	i	-8
O=C(O)C1Cc2nc[nH]c2CN1C(=O)CCc1cn2ccccc2n1 (configuration not stated)	11µM*	27
Clc1cccc(CN2CC(CNc3cccnc3)C3(C2)CN(c2ccccc2)C3)c1 (configuration not stated)	32µM*	-2
O=C(c1cccc(F)c1)N1CCC2(CC1)N=C(c1ccc(Cl)cc1)NO2	20µM*	2
COc1ccc(/C=C/c2ccc3c(c2)C(=O)N2C[C@@H](NS(C)(=O)=O)C[C@H]2C(=O)N3)cc1	?	2
O=C(c1cc(CN2CCOCC2)on1)N1CCc2c(nc3cc(-c4ccccc4)[nH]n3c2=O)C1	28µM*	0
Cc1ccc(C(=O)Nc2ccc(CN3CCN(C)CC3)c(C(F)(F)F)c2)cc1C#Cc1cnc2cccnn12	nt	22
CC#CCn1cc2c3c(cccc31)[C@H](CC(C)C)N[C@H](C(=O)N1CCN(CCOC)CC1)C2	28µM*	0
COCc1cnc2c(c1SCC(=O)Nc1ccccc1F)c(=O)n(C)c(=O)n2C	i	nt
Cn1c2c(c3ccccc31)CN(C(=O)Nc1cccc(Br)c1)CC2	?	-1
Cc1ccccc1Oc1nc2c(c(=O)n(C)c(=O)n2C)n1C	i	nt
SMILES	KDM5B inhibitor	IP6K1 inhibitor
CC(N)c1cccc(NS(C)(=O)=O)c1 (configuration not stated)	i	nt
CCc1ccc(-c2[nH]c3c(c2-c2ccc(OC)cc2)c(=O)[nH]c(=O)n3C)cc1	i	nt
CN(Cc1ccccc1)C(=O)c1cc(-c2ccccc2F)nc2c1cnn2C	nt	6
CCCCc1ccc(C(=O)Cn2cnc3c2c(=O)n(C)c(=O)n3C)cc1	i	nt
CC1(C(=O)NCC2CC2)CCc2cnc(NCc3ccccc3)nc21 (configuration not stated)	40µM*	5
O=C(NC1CC1)c1ccc2nnc(-c3cncc(Cl)c3)n2c1	nt	7
Cc1ccc2nc(C)c(C(=O)N3CCN(S(=O)(=O)c4ccc(F)cc4)CC3)cc2c1	i	nt
Cc1cccc(-c2nnc(SCC(=O)N3CCCCC3)o2)c1	i	-5
CN1CC2(CCCN(CC3CC3)C2)c2cc(C(=O)Nc3ccn(C)n3)ccc21 (configuration not stated)	?	39
Cc1cc(CNC(=O)c2cc(-c3ccccc3C)cc3c2OCCN3C)no1	35µM*	-18
COc1ccc(-c2nc(Cn3c(-c4ccccc4)nc(C)c(CCO)c3=O)c(C)o2)cc1	i	-1
O=C(NCc1c[nH]c2ncccc12)c1cccc2[nH]ccc12	35µM*	-5
N#C/C(=C/C=C/c1ccccc1)C(=O)Nc1ccccc1Oc1ccccc1	i	nt
Cc1ccc(C(=O)N2CCCn3cc(-c4cccc(C#N)c4)nc32)cn1	28µM*	14
O=C(Nc1ccncn1)[C@@H]1C[C@@H](c2ccc(F)cc2)N(CCOc2ccccc2)C1	35µM*	2
CNC(=O)c1ccn2cncc2c1	i	2
O=C1Nc2ccccc2CN(Cc2ccc(F)cc2)C12CCNCC2	45µM*	-13
COCCNC(=O)c1ccc2c(c1)NC(C)(COc1ccc(OC)cc1)CO2 (configuration not stated)	35µM*	-9
Cc1ccc(OCCC(=O)Nc2cccc3cccnc23)cc1	i	nt
O=C1CC(c2ccccc2)Cc2[nH]c(=O)c(C(=O)Nc3cccc(Cl)c3)cc21 (configuration not stated)	i	-4
COc1ccccc1NC(=O)Cn1c(C)ccc(NC(=O)Nc2ccc(C)cc2)c1=O	18µM*	-7
Cc1ccc(NC(=O)c2cc(-c3ccc[nH]3)n[nH]2)cc1F	i	-5
COc1ccc2nc(C)c(C(=O)Nc3ccc4ccccc4n3)cc2c1	i	nt
COCCNC(=O)c1ccc2c(c1)OCCN(c1ccccc1)C2	i	-5
O=C1CCCc2cc(S(=O)(=O)NCC3CCC(C(=O)NCCc4ccccc4)CC3)ccc2N1 (configuration not stated)	i	nt
SMILES	KDM5B inhibitor	IP6K1 inhibitor
CN(C)C(=O)c1ccc2c(c1)N(C)C(CC(=O)NC(C)(CO)CO)CO2 (configuration not stated)	i	1
CCn1cc(C(=O)N2CCC3(CC2)CN(C2CCC2)CC3CO)cn1 (configuration not stated)	10µM*	4
COc1ccccc1Nc1ccnc(N2CCC(C(=O)NCCc3ccc(Cl)cc3)CC2)n1	nt	8
COc1c(Cl)cc(NCC(=O)NC(C)(C#N)C(C)C)cc1Cl (configuration not stated)	i	nt
CN(Cc1ccccc1)C(=O)[C@@H]1CCCN1c1ccnc2ccnn12	nt	-6
Cc1ccc(C(=O)NCCc2cccnc2)cc1	i	nt
O=C(O)c1cccc(-c2n[nH]c3c2CC(=O)N(CC2CCOCC2)C3)c1	?	8
Cc1cc(NC(=O)c2ccc3c(c2)OCCN(C2CCC2)C3)ccc1F	i	-15
Cc1cn2nc(C(=O)NCc3ccccc3C)cc2c(=O)[nH]1	i	11
Nc1ncc(C(=O)N2CCCC3(CCOC3)C2)c(-c2ccccc2)n1 (configuration not stated)	?	-7
Cc1ccc2nc(C3CCCN(Cc4cccc(-c5cccs5)c4)C3)[nH]c(=O)c2c1 (configuration not stated)	?	21
CC(C)CN(C)C(=O)c1cc(-c2cnn(C(C)C)c2)nc2cc(F)ccc12	28µM*	-5

High-throughput results deposited in PubChem BioAssay by National Center for Advancing Translational Sciences (NCATS).
